JMJD2E inh = qHTS Assay for Inhibitors of Human Jumonji Domain Containing 2E (JMJD2E) | Lysine-specific demethylase 4E (Homo sapiens), B2RXH2 | JMJD2E catalytic domain, FDH-coupled NADH fluorescence (FDH is formaldehyde dehydrogenase) | Potency, µM (series often up to 57.1 µM), actives largely listed as inhibitors | 230,000 compounds, 1.6% hits | AID 2147, 2009; active = well fitted inhibition curve with a large enough effect, not every such curve was filed as active; inconclusive = small, poorly fitted or top-dose-only effect, or another doubt; inactive = no such curve, though single readings can be large or run the other way; also: nearly all actives have a fitted effect of over 50% in size
Target sequence (B2RXH2 1-337 limits assumed): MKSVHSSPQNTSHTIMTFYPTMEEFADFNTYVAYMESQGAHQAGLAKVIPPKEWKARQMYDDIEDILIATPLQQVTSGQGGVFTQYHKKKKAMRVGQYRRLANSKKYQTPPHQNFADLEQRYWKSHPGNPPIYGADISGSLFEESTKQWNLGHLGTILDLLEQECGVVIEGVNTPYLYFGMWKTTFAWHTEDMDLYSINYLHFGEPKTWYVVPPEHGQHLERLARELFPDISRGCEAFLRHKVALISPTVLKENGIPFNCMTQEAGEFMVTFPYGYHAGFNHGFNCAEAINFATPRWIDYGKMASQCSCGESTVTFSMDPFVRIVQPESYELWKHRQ
FBPA coupling cs = qHTS Assay for Inhibitors of Fructose-1,6-bisphosphate Aldolase from Giardia Lamblia: Coupling assay counterscreen; coupling enzyme system counterscreen, AmpLite Red fluorescence; activity change, negative = inhibition, % at 58.2 µM, hits read low; 290,000 compounds, 0.67% hits; AID 2472, 2010; in the data active = activity change below about -30%
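First, compound is pin-transferred into glyceraldehyde-3-phosphate coupling-enzyme reagent at 57.5 uM final and held 10 min at RT. Next, substrate, coupling system and AmpLite Red are added. After 20 min RT, fluorescence (525/598 nm) is read.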
RGS12 GoLoco inh = qHTS Assay for Inhibitors of RGS12 GoLoco Motif Activity (Red Fluorophore); Gai1:RGS12 GoLoco peptide FP, rhodamine, 10 min; Potency, µM (doses to about 61.6 µM), hits mostly inhibitors; 230,000 compounds, 0.44% hits; AID 880, 2007; active = well fitted inhibition curve with a large enough effect, not every such curve was filed as active; inactive = no such curve, though single readings can be large or run the other way; also: nearly all actives have a fitted effect of over 30% in size
Target sequence (P63096 whole entry, looked up): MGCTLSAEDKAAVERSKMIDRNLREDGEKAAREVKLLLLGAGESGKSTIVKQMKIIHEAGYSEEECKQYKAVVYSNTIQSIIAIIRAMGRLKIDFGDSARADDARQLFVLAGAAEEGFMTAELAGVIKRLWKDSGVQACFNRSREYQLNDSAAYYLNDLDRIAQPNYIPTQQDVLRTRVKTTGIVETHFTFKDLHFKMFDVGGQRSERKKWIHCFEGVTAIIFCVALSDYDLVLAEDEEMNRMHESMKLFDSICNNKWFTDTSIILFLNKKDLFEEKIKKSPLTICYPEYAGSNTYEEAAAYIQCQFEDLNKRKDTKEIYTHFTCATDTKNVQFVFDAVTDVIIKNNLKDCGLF
HTT ATP protect = qHTS Multiplex Assay to Identify Dual Action Probes in a Cell Model of Huntington: Cytoprotection (ATP). PC12 HTT-Q103 induced, cytoprotection, ATP luminescence, 40 h. Potency, µM (titrated, usually from 56.4 µM), most hits filed as activators. 230,000 compounds, 0.14% hits. AID 1471, 2008; also: nearly all actives have a fitted effect of over 45% in size
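Quantitative HTS on tebufenozide-induced (100 nM) PC12 cells expressing HTTQ103 exon 1–GFP; compounds tested as a concentration series; survival measured via cellular ATP.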
VDR inh = Inhibitors of the vitamin D receptor (VDR): qHTS; Potency, µM, most hits filed as inhibitors; Vitamin D3 receptor (Homo sapiens), P11473; VDR-SRC2-3 peptide fluorescence polarization, 2 h; AID 504847, 2011; 400,000 compounds, 0.93% hits
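After 23 nl compound addition and a short centrifugation, plates sat for 2 hours at ambient temperature; polarization of fluorescence then indicated loss of VDR binding to peptide SRC2-3.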
HttQ103 aggreg = qHTS Multiplex Assay to Identify Dual Action Probes in a Cell Model of Huntington: Aggregate Formation (GFP) | AID 1688, 2009 | 220,000 compounds, 1.1% hits | Potency, µM (top dose mostly 46.1 µM), actives largely listed as inhibitors | PC12 HttQ103-GFP aggregates, Acumen cytometry, 40 h; also: nearly all actives have a fitted effect of over 60% in size
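Inducible Q103 Huntingtin exon 1–GFP PC12 line, 1500 cells/well in phenol red free DMEM with 5% equine and 5% calf serum. Tebufenozide 100 nM induced expression; compounds titrated; aggregates quantified by cytometry.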
Numbers stand for hits; ! = not active in a repeat; [ ] = another dose, or the depositor's remark. Compounds with a hit are over-represented: about 2.3% of the library has one in this group of screens. Unless noted, calls follow the shape of the dose curve; as a rule, active = well fitted curve in the direction sought with a large enough effect; inconclusive = small, poorly fitted or top-dose-only effect, or another doubt; inactive = no such curve, though single readings can be large; an effect the other way counts as inactive or inconclusive.

Results for Fc1ccc(NCc2nnc3n2CCCCC3)cc1Cl ?
VDR inh: inactive

What do the screens show for `Cc1[nH]n(-c2ccccc2)c(=O)c1/C=N/NC(=O)c1cccc([N+](=O)[O-])c1`?
JMJD2E inh: inactive; FBPA coupling cs: inactive; RGS12 GoLoco inh: inactive; HTT ATP protect: inactive[10 µM]; VDR inh: inactive; HttQ103 aggreg: 5.6µM

Results for CC(C)c1nnc(NC(=O)c2nc(SCc3ccc(F)cc3)ncc2Cl)s1 ?
VDR inh: inactive

What do the screens show for `Cc1csc2c(NC3CCN(Cc4ccccc4)CC3)ncnc12`?
JMJD2E inh: inactive; FBPA coupling cs: inactive; RGS12 GoLoco inh: inactive; HTT ATP protect: inactive[10 µM]; VDR inh: inactive; HttQ103 aggreg: inactive[9.22 µM]

Results for CC(C)(C)C1CCc2onc(C(=O)Nc3sc4c(c3C(N)=O)CCCC4)c2C1 (stereo unspecified) ?
VDR inh: 79.4µM

How did COc1ccc(N2CCN(C(=O)c3cccnc3SCc3cccc(Br)c3)CC2)cc1 do in these assays?
JMJD2E inh: inactive; FBPA coupling cs: inactive; RGS12 GoLoco inh: inactive; HTT ATP protect: inactive; VDR inh: inactive; HttQ103 aggreg: 22µM

What do the screens show for `Cc1cc(Nc2nnnn2-c2ccccc2)n(-c2ccc(Cl)cc2)n1`?
JMJD2E inh: inactive; FBPA coupling cs: inactive; RGS12 GoLoco inh: inactive; HTT ATP protect: inactive[10 µM]; VDR inh: inactive; HttQ103 aggreg: 16µM

Results for O=[N+]([O-])c1ccc(O)c(/C=N/Nc2ccc(Cl)nn2)c1 ?
JMJD2E inh: 5.62µM; FBPA coupling cs: inactive; RGS12 GoLoco inh: inactive; HTT ATP protect: inactive; VDR inh: inactive; HttQ103 aggreg: inconclusive

How did COC(=O)c1sc(-c2ccc(Cl)cc2)cc1NC(=O)/C=C/C(=O)O do in these assays?
JMJD2E inh: inactive; FBPA coupling cs: inactive; RGS12 GoLoco inh: inactive; HTT ATP protect: inactive[10 µM]; VDR inh: 32µM; HttQ103 aggreg: inactive[9.22 µM]

Results for Cc1cc(/C=N/n2c(COc3ccccc3)nc3ccccc3c2=O)c(O)c([N+](=O)[O-])c1 ?
JMJD2E inh: inconclusive; FBPA coupling cs: inactive; RGS12 GoLoco inh: inactive; HTT ATP protect: inactive[10 µM]; VDR inh: inactive; HttQ103 aggreg: 10µM

What do the screens show for `O=C(CNC(=O)c1ccccc1Br)N/N=C/c1ccccc1O`?
JMJD2E inh: 25µM; FBPA coupling cs: inactive; RGS12 GoLoco inh: inactive; HTT ATP protect: inactive; VDR inh: inactive; HttQ103 aggreg: 10µM

What do the screens show for `COc1cccc2c1C(=O)c1c(O)c3c(c(O)c1C2=O)C[C@@](O)(C(=O)CO)C[C@@H]3OC1CC(N)C(O)C(C)O1` (stereo partly specified)?
RGS12 GoLoco inh: inactive; HTT ATP protect: inactive; VDR inh: inconclusive; HttQ103 aggreg: 2.5µM

Results for CN1CCN(C(c2ccc(C(F)(F)F)cc2)c2ccc3cccnc3c2O)CC1 (stereo unspecified) ?
FBPA coupling cs: inactive; VDR inh: 32µM

How did COc1cc2nc(N3CCN(C(=O)C4CCCO4)CC3)nc(N)c2cc1OC (stereo unspecified) do in these assays?
JMJD2E inh: 28.2µM; FBPA coupling cs: -49.7!; RGS12 GoLoco inh: inactive; HTT ATP protect: inactive[0.074 µM]; HttQ103 aggreg: inactive

Results for COc1cc(C2OCC3C(c4ccc(OC5OC(CO)C(O)C(O)C5O)c(OC)c4)OCC23)ccc1O (stereo unspecified) ?
JMJD2E inh: 28µM; FBPA coupling cs: inactive; RGS12 GoLoco inh: inactive; HTT ATP protect: inactive[10 µM]; VDR inh: inactive; HttQ103 aggreg: inactive[9.22 µM]

What do the screens show for `Fc1ccc(SCCc2ccncc2)cc1`?
JMJD2E inh: inactive; FBPA coupling cs: inactive; RGS12 GoLoco inh: inactive; HTT ATP protect: inactive; VDR inh: inconclusive; HttQ103 aggreg: inactive

How did CC(C)(c1ccccc1)c1ccc(OCC(O)CNC2CCN(Cc3ccccc3)CC2)cc1 (stereo unspecified) do in these assays?
JMJD2E inh: 10µM; FBPA coupling cs: inactive; RGS12 GoLoco inh: inactive; HTT ATP protect: inactive; VDR inh: inactive; HttQ103 aggreg: inconclusive

Results for CCn1c(O)c(/C=N/N=C2CCCC2)c2ccc(C3=NNC(=O)CC3)cc21 ?
JMJD2E inh: inactive; FBPA coupling cs: inactive; RGS12 GoLoco inh: inactive; HTT ATP protect: inactive; VDR inh: inactive; HttQ103 aggreg: inactive

Results for O=[N+]([O-])c1ccc(O)c(/C=N/Nc2nn[nH]n2)c1 ?
JMJD2E inh: 14.1µM; FBPA coupling cs: inactive; RGS12 GoLoco inh: inactive; VDR inh: inactive; HttQ103 aggreg: inactive

What do the screens show for `Cc1ccc(CN(C(=O)c2ccc(Cl)c([N+](=O)[O-])c2)C2CCS(=O)(=O)C2)o1` (stereo unspecified)?
FBPA coupling cs: inactive; VDR inh: inactive

Results for CC1=C(c2ccc(C)c(C)c2)S(=O)(=O)N(Cc2ccc(C(=O)Nc3cc(F)ccc3F)cc2)C1=O ?
VDR inh: inactive

How did C/C(CC(=O)N1CCN(C=O)CC1)=N\NC(=O)c1ccc([N+](=O)[O-])cc1 do in these assays?
JMJD2E inh: inactive; FBPA coupling cs: inactive; RGS12 GoLoco inh: inactive; HTT ATP protect: inactive[10 µM]; VDR inh: inactive; HttQ103 aggreg: inactive[9.22 µM]

What do the screens show for `Cc1ccc(C)c(OCCC(=O)NCCc2ccc(F)cc2)c1`?
VDR inh: inactive

What do the screens show for `Oc1cc(-c2ccccc2)c2ccccc2c1`?
JMJD2E inh: inconclusive; FBPA coupling cs: -60; RGS12 GoLoco inh: inactive; VDR inh: inconclusive; HttQ103 aggreg: inactive

How did COc1ccccc1C(=O)NC(CCSC)C(=O)OCC(=O)N1CCN(S(=O)(=O)c2ccc(C)cc2)CC1 (stereo unspecified) do in these assays?
VDR inh: inactive

How did Oc1c(CNc2ccccc2)cc(COCc2ccccc2)c2cccnc12 do in these assays?
VDR inh: inactive

What do the screens show for `COc1ccc(C2C(C#N)=C(N)Oc3cc(O)ccc32)cc1` (stereo unspecified)?
VDR inh: inactive

How did Fc1ccc(C[n+]2csc3ccccc32)cc1 do in these assays?
JMJD2E inh: inconclusive; FBPA coupling cs: inactive; RGS12 GoLoco inh: inactive; HTT ATP protect: inactive; VDR inh: 39.8µM; HttQ103 aggreg: inactive

How did COc1ccc(-c2cnnc(N/N=C/c3ccc(O)c(O)c3)n2)cc1 do in these assays?
JMJD2E inh: 25.1µM; FBPA coupling cs: inactive; RGS12 GoLoco inh: inactive; HTT ATP protect: inactive[10 µM]; VDR inh: inactive; HttQ103 aggreg: 11.2µM

Screening results from PubChem.
